# Data: ChEMBL document CHEMBL1201862, “PubChem BioAssay data set” (2004)
# Screen size: about 400,000 compounds; about 2,100 (0.53%) were called active. Inconclusive results (about 14%) are left out. The rule behind the calls is not given here. The sample as a whole holds a higher share of actives than the screen did.
# Biological target: Ataxin-2 (Homo sapiens) (UniProt Q99700)
# Assay: qHTS for Inhibitors of ATXN expression.
# Type: functional
# Ataxin-2 (Homo sapiens), sequence (Q99700 whole entry): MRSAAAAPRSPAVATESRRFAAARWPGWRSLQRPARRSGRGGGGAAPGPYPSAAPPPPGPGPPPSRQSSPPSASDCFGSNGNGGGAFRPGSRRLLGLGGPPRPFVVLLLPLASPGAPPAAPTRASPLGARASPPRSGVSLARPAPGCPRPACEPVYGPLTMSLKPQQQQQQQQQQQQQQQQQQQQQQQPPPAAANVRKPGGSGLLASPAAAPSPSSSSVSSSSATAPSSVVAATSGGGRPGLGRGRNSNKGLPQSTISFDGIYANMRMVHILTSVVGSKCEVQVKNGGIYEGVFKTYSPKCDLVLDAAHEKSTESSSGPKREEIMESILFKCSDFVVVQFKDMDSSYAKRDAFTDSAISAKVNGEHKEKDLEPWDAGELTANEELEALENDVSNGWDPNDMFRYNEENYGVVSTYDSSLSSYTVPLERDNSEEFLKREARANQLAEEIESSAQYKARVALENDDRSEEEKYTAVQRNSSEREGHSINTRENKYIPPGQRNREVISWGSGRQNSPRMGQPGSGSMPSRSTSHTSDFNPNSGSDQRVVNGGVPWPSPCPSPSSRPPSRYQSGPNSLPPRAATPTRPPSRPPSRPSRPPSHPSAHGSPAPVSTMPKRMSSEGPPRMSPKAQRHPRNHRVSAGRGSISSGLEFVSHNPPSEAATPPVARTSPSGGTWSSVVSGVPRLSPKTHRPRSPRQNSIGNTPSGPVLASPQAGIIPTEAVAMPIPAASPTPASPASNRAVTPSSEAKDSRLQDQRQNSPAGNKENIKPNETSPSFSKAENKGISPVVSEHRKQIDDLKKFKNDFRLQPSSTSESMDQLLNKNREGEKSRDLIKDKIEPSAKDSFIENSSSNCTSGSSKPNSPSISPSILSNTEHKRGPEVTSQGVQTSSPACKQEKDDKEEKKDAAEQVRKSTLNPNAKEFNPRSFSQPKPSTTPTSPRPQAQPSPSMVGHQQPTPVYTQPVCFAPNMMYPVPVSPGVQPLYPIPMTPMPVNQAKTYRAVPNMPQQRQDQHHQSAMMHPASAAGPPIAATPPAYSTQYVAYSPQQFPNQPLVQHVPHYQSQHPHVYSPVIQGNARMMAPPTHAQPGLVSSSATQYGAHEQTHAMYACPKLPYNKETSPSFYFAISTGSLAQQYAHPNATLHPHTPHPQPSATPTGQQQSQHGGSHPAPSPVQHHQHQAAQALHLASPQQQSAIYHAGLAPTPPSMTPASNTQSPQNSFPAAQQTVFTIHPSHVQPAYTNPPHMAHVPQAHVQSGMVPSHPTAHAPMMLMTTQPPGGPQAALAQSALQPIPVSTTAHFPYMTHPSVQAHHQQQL
row,SMILES,Potency
1,Cc1c(CC(=O)N2CCN(C(=O)C3COc4ccccc4O3)CC2)c(=O)oc2cc(O)c(Cl)cc12 (centres undefined),inactive
2,CC1=CC2C(C(O)CC3(C)C2CC(C)C32OCOC23COCO3)C2(C)CC(C=O)=C(O)C=C12 (centres undefined),15 µM (active)
3,COc1ccc(C(=O)Nc2nc3n(n2)C(c2ccc(F)cc2)C=C(c2ccc(Cl)cc2)N3)cc1 (centres undefined),inactive
4,CCOC(=O)C(=Cc1ccc(-n2ccnc2)cc1)C(=O)OCC,25.1 µM (active)
5,CN(C)S(=O)(=O)c1cccc(NC(=O)Cn2cc(C(F)(F)F)cc(Cl)c2=O)c1,inactive
6,CCc1nnc(NS(=O)(=O)c2ccc(Nc3ccc([N+](=O)[O-])c4nonc34)cc2)s1,17.8 µM (active)
7,CC(C)C[C@H](N)c1nnc(S(=O)(=O)Cc2ccc(F)cc2)o1,31.6 µM (active)
8,COc1cc(Cn2c(N)c(C#N)c3nc4ccccc4nc32)cc(OC)c1,inactive
9,[N-]=[N+]=CC(=O)CNC(=O)[C@@H](Cc1ccccc1)N1C(=O)c2ccccc2C1=O,20 µM (active)
10,Cc1cccc2cc3c(N)c(C(=O)N4CCc5ccccc54)sc3nc12,inactive
11,Cc1csc(Nc2ccc(Cl)cc2)[n+]1-c1ccc(Cl)cc1,inactive
12,Cn1c(N)c(C(=O)COC(=O)CCOc2ccc(C(C)(C)C)cc2)c(=O)n(C)c1=O,inactive
13,CCOC(=O)N1CCN(C(=O)c2cn(CC)c3ccc(S(=O)(=O)N4CCCCC4)cc3c2=O)CC1,inactive
14,COc1cc(OC)cc(-c2sc3ccc(OC)cc3c2C#CC2(N)CCCCC2)c1,39.8 µM (active)
15,Cc1cc2c(cc1C)NC(CC(=O)Nc1ccccc1SC(F)(F)F)C(=O)N2 (centres undefined),inactive
16,Cc1c(-c2ccccc2)c(=O)oc2cc(O)ccc12,inactive
17,Cn1cnc([N+](=O)[O-])c1S(=O)(=O)c1cccc(Cl)c1,8.91 µM (active)
18,N=c1n(Cc2ccc(Cl)cc2)c2ccccc2n1CC(O)COc1ccccc1 (centres undefined),35.5 µM (active)
19,NCC12CC3CC(C1)CC(c1ccc(Br)cc1)(C3)C2,25.1 µM (active)
20,O=C1CCn2c1c(O)c1ccccc1c2=O,inactive
21,Cc1ccc(S(=O)(=O)N2C[C@H]3n4c(=O)ccc(=O)n4C[C@H](OC(=O)NCc4ccccc4F)[C@@]3(O)C2)cc1,35.5 µM (active)
22,O=C(CNC(=O)c1ccc(Br)o1)NCC1CCCCC1,inactive

row,SMILES,Potency
1,CC1CN(C(=O)COC(=O)c2ccc(NC(=O)CC#N)cc2)CC(C)O1 (centres undefined),inactive
2,Cc1nc(-c2ccc(S(=O)(=O)Nc3cc(S(=O)(=O)N(C)C)ccc3C)s2)cs1,inactive
3,CC1C/C(=N\NC(=O)c2ccc([N+](=O)[O-])cc2)CC(C)(C)C1 (centres undefined),inactive
4,COc1cc2c(cc1OC)CN(C1CCC(C(C)(C)C)CC1)CC2 (centres undefined),inactive
5,NC(COCc1ccccc1)c1csc(NC(=O)Nc2cccc(Cl)c2)n1 (centres undefined),25.1 µM (active)
6,CCc1nc2ccc(C(=O)Nc3cccc(OC)c3)cn2c1N(CCC(C)C)CCN(C)C,14.1 µM (active)
7,Oc1cnnc(Nc2ccc(Nc3ccccc3)cc2)n1,inactive
8,O=C(NCCNc1ccc([N+](=O)[O-])cc1)c1cccc(Br)c1,inactive
9,Brc1ccc(C2=CC(c3ccco3)n3nnnc3N2)cc1 (centres undefined),inactive
10,CC(C)NC(=O)Cn1cc(C(=O)C2CC2)c2ccccc21,inactive
11,CCn1c(SCC(=O)Nc2cccc(Cl)c2)nnc1-c1nonc1NC(C)=O,inactive
12,COc1ccccc1-c1nnc(Sc2nc([N+](=O)[O-])nn2C)o1,11.2 µM (active)
13,CNc1cncc(-c2ccc(S(C)(=O)=O)cc2)n1,inactive
14,N#Cc1c2c(c(NCCOCCO)n3c1nc1ccccc13)CCCC2,inactive
15,CCc1cc(=O)oc2cc3occ(-c4ccc(OC)c(F)c4)c3cc12,22.4 µM (active)
16,COc1ccc(/C=C/C(=O)N(C)c2ccccc2C(=O)O)cc1,inactive
17,CS(=O)(=O)c1nc(-c2ccccc2)cc(C(F)(F)F)n1,35.5 µM (active)
18,COc1ccc(NC(=O)c2sc3nc(N4CCOCC4)c4c(c3c2N)CCCC4)cc1,inactive
19,COc1ccc(C(=O)c2sc3nc(C)cc(-c4cccs4)c3c2N)cc1OC,inactive
20,COC(=O)c1sc(-c2ccc(C(C)(C)C)cc2)cc1NC(=O)/C=C/C(=O)O,39.8 µM (active)
21,CCN1C(=O)c2cccc3c(S(=O)(=O)N4CCNCC4)ccc1c23,inactive
22,O=C1CCN2C=Nc3cccc4ccc1c2c34,inactive

row,SMILES,Potency
1,CC(C)CC(=O)/C=C/n1c(=S)oc2ccccc21,31.6 µM (active)
2,c1ccc(-c2nc(CN3CCN(c4ccccn4)CC3)c[nH]2)cc1,inactive
3,C/C(=N\NC(=O)c1nc2ccccn2c1C)c1ccco1,inactive
4,CCO/C(O)=C(/Sc1nc(-c2ccccc2)cc(-c2ccccc2)c1C#N)C(C)=O,inactive
5,Cn1c(Cl)cnc1C1CC(=O)c2cc(Cl)ccc2O1 (centres undefined),39.8 µM (active)
6,Cc1ccc(-n2c(S)nnc2Cn2c(C)nc3ccccc32)cc1,inactive
7,CCc1cccc(NC(=O)CCS(=O)(=O)c2ccc(Br)cc2)c1,inactive
8,CC1=NN(c2ccccc2)C(=O)C1/C=N/c1ccc(N(C)C)cc1 (centres undefined),inactive
9,CCCCc1c(-c2cccc(OC)c2)ncn1CCc1ccccc1OC,39.8 µM (active)
10,Cn1cc(/C=N\O)nc2c(=O)n(-c3ccccc3)c(=O)nc1-2,inactive
11,Cc1cc2nc3ccc(N(C)C)cc3nc2cc1N,25.1 µM (active)
12,CSc1ccccc1NC(=O)c1cc(CC(C)C)on1,inactive
13,COc1cccc(-c2cnc3c(NC(C)=O)cc(-c4cccc(NS(C)(=O)=O)c4)cn23)c1,28.2 µM (active)
14,Cc1nc(C)c(C(=O)OCC(=O)Nc2ccccc2)s1,inactive
15,O=C(COC(=O)c1cc(S(=O)(=O)N2CCCCC2)ccc1N1CCOCC1)c1ccccc1Cl,inactive
16,C=C1C(=O)O[C@@H]2C[C@@H](C)[C@@H]3C=CC(=O)[C@@]3(C)[C@@H](OC(C)=O)[C@H]12,8.91 µM (active)
17,Cc1cc(NC(=O)CSc2nc3c(C)cccc3cc2C#N)no1,inactive
18,Cc1ncc(CO)c(/C=N/NC(=O)c2ccccc2Br)c1O,inactive
19,COC(=O)c1cc(-c2cc(OC)ccc2OC)nc2c1c(=O)n(C)c(=O)n2Cc1ccccc1,inactive
20,Cc1cc(C)c2cc(C#N)c(SCC(=O)Nc3cc(C)on3)nc2c1,inactive
